Reference: PubChem BioAssay (Tox21)
“And” between values parts separate entries of the source, which are not always exact repeats. Equal entries are not always repeated. Results filed as inconclusive are left out. The source made the active and inactive calls. Calls come from the whole dose curve; as a rule, active = well fitted cell-killing curve with a large enough effect in the repeat runs; inconclusive = weak or mixed curves, or effect the other way; inactive = flat fitted curve, though single readings scatter.

Experiment: qHTS assay to identify small molecule agonists of the sonic hedgehog signaling (Shh) pathway - cell viability counter screen (AID 1259366); note: nearly all actives have a fitted effect of over 50% in size
Settings: NIH/3T3 Gli1-Luc viability, CellTiter-Fluor, 24 h; series mostly up to 92.4 µM; viability change, negative = cytotoxic: at the top concentration
Excerpt: National Center for Advancing Translational Sciences [NCATS]
NIH Chemical Genomics Center [NCGC]
U.S. Environmental Protection Agency [EPA]
National Institutes of Environmental Health Sciences [NIEHS]
National Toxicology Program [NTP]
U.S. Food and Drug Administration [FDA]
The sonic hedgehog (Shh) pathway is essential for normal embryonic development. Dysregulation of the Shh pathway can cause severe developmental defects in organs. Therefore chemicals that interfere with the pathway are potential developmental toxicants. A cell line designated 3T3Gli1-Luc (DMB/OARSA/CFSAN/FDA, Laurel, MD), a NIH/3T3 derived clone containing stably integrated Gli1-Luc reporter is used to detect chemical interference of the Shh pathway, by changes in the expression of the firefly Luc gene under the control of the Gli1 transcriptional response element. This cell line was used to screen Tox21 libraries for identifying and prioritizing the potential developmental toxicants that interfere Shh pathway. The cytotoxicity of the compounds was tested in parallel by measuring the cell viability using CellTiter-Fluor assay system (Promega, Madison, WI) in the same wells.
Tox21 Assay Protocol Summary:
3T3 Gli1-Luc cells were dispensed at 2,000 per well in 5uL of culture medium into white solid bottom 1536-well plates (Greiner Bio-One, Monroe, NC) using a Multidrop Combi (Thermo Scientific, Waltham, MA) dispenser. The assay plates were incubated at 37 C and 5% CO2 for 4hr, and then 23nL of compounds dissolved in DMSO and positive control were transferred using a Pintool station (Wako, San Diego, CA). The assay plates were incubated at 37C and 5% CO2 for 24hr. For viability read, after 23hr of compound treatment, 1uL of CellTiter-Fluor reagent (Promega Corporation, Madison, WI) was added to each well of the assay plates using Flying Reagent Dispenser (FRD, Aurora Discovery, San Diego, CA) and incubated the assay plates at 37C for 1hr. The fluorescence signal was quantified using a ViewLux plate reader (Perkin Elmer, Shelton, CT).
% is set by controls: 0 for no effect and ±100 for the full control effect; potency is the fitted concentration of half-maximal effect.

| Compound | viability change, negative = cytotoxic | Potency |
| --- | --- | --- |
| O=C(O)c1cc(-c2ccc(F)cc2F)ccc1O | 2.05% [at 42.5 µM] (inactive) | – |
| Cc1c(C)c2c(c(C)c1O)CC[C@@](C)(CCC[C@H](C)CCC[C@H](C)CCCC(C)C)O2 | 0.828% (inactive) | – |
| COC(=O)Nc1nc2ccc(C(=O)c3ccccc3)cc2[nH]1 | -9.3% [at 42.5 µM] (inactive) | – |
| OCCN1CCN(CCCN2c3ccccc3Sc3ccc(C(F)(F)F)cc32)CC1 | – | 23.7 µM (active) |
| OC[C@H]1O[C@H](O[C@H]2O[C@H](CO)[C@@H](O)[C@H](O)[C@H]2O)[C@H](O)[C@@H](O)[C@@H]1O | 0.0789% (inactive) | – |
| Nc1ccc(Oc2ccc(Cl)cc2)cc1 | -17.9% (inactive) | – |
| NC[C@H]1O[C@H](O[C@H]2[C@H](O[C@@H]3O[C@H](CO)[C@@H](O)[C@H]3O)C(O)[C@H](N)C[C@@H]2N)[C@H](N)[C@@H](O)[C@@H]1O (stereo not given in full) | 2.25% [at 8.39 µM] (inactive) | – |
| Cc1ccc(O)c(N)c1 | – | 43.3 µM (active) |
| O=C(O)Cc1ccc2c(c1)C(=O)c1ccccc1CO2 | 0.298% [at 42.5 µM] (inactive) | – |
| OC1CCCc2ccccc21 (stereo not given) | 3.14% (inactive) | – |
| O=c1[nH]c(=O)n([C@H]2C[C@H](O)[C@@H](CO)O2)cc1F | -2.02% [at 42.5 µM] (inactive) | – |
| CC(=O)CC(=O)Nc1ccc(S(=O)(=O)O)cc1 | -3.44% (inactive) | – |
| O=C(O)c1cc(O)c2ccccc2c1O | – | 9.69 µM (active) |
| CC[N+](CC)(CC)CCOc1ccc(/C=C/c2ccccc2)cc1 | -7.86% [at 42.5 µM] (inactive) | – |
| Sc1nc2ccccc2s1 | 0.418% (inactive) | – |
| Cl[Si](Cl)(c1ccccc1)c1ccccc1 | 3.05% (inactive) | – |
| CN(C)Cc1ccccc1O | 1.81% (inactive) | – |
| NC(=S)NC(N)=S | 14.7% (inactive) | – |
| CCO[Si](OCC)(OCC)OCC | 4% (inactive) | – |
| O=C(/C=C/c1ccccc1)OC/C=C/c1ccccc1 | 3.39% (inactive) | – |

| Compound | viability change, negative = cytotoxic | Potency |
| --- | --- | --- |
| C=CCCC(=O)/C=C/C1C(C)=CCCC1(C)C (stereo not given) | -1.85% (inactive) | – |
| CCCCOC(=O)CC | 4.18% (inactive) | – |
| FC(F)(F)c1cccc(Cl)c1 | 3.99% (inactive) | – |
| Cc1cccc2cccnc12 | 1.39% (inactive) | – |
| CN(C)Cc1cc(C(C)(C)C)c(O)c(C(C)(C)C)c1 | -10.6% (inactive) | – |
| Cc1ccc(O)c(O)c1 | – | 21.1 µM (active) |
| Cc1c(F)c(N2CCNC(C)C2)cc2c1c(=O)c(C(=O)O)cn2C1CC1 (stereo not given) | 11.2% [at 42.5 µM] (inactive) | – |
| Nc1nc2c(ncn2COCCO)c(=O)[nH]1 | 1.02% [at 42.5 µM] (inactive) | – |
| C=CC(C)(CCC=C(C)C)OC=O (stereo not given) | -0.641% (inactive) | – |
| C=CCn1c(=O)n(CC=C)c(=O)n(CC=C)c1=O | 0.968% (inactive) | – |
| CCCCNS(=O)(=O)c1ccc(C)cc1 | -4.13% (inactive) | – |
| CC(CO)Oc1ccccc1 (stereo not given) | -9.33% (inactive) | – |
| CC(C)=CCNc1ncnc2c1ncn2[C@@H]1O[C@H](CO)[C@@H](O)[C@H]1O | – | 13.3 µM (active) |
| COC1=C(OC)C(=O)C(CCCCCCCCCCO)=C(C)C1=O | -6.08% [at 42.5 µM] (inactive) | – |
| Cc1cc(C(C)(C)C)c(O)c(C)c1Cn1c(=O)n(Cc2c(C)cc(C(C)(C)C)c(O)c2C)c(=O)n(Cc2c(C)cc(C(C)(C)C)c(O)c2C)c1=O | -2.13% (inactive) | – |
| c1ccc(C(O[C@@H]2CCCN(CCc3ccc4c(c3)OCO4)C2)c2ccccc2)cc1 | -0.853% (inactive) | – |
| CC(C)NC[C@@H](O)COc1ccc(CC(N)=O)cc1 | 1.38% [at 42.5 µM] (inactive) | – |
| Oc1ccccc1O | – | 9.81 µM (active) and 15.4 µM (active) |
| CCCCCCOC(=O)C(C)CC (stereo not given) | 1.48% (inactive) | – |
| c1cnccn1 | -0.369% (inactive) | – |
